Test results taken from PubChem BioAssay AID1159580 (chemical genetic matrix, 2015).
Among all 5,500 compounds or so, about 2,000 (36%) were called active. Roughly 18% stayed inconclusive and do not appear here. Rule as the data show it: active = normalized growth mostly below about 0.91 (no sharp cut-off); inconclusive = no clear call, values can overlap the other calls; inactive = mostly above about 0.92. Some of the results follow.

Assay: chemical genetic growth profiling, strain panel (AID 1159580);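 also: tested at 20 µM; growth read once vehicle control cultures reached saturation at 30 °C; 1 = growth at the plate median or of vehicle wells; lower values mean less growth of the strain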
Conditions: growth OD

Measured: normalized growth

COc1cc(OC)c2c(c1Cl)OC1(C2=O)C(O)=CC(=O)CC1C (stereo unspecified)
inactive: S. cerevisiae deletion strains, locus YJR075W, strain HOC1, active compounds read low 1.02 | S. cerevisiae deletion strains, locus YKL009W, strain mrt4, active compounds read low 1.01 | S. cerevisiae deletion strains, locus YKL068W, active compounds read low 0.991 | S. cerevisiae deletion strains, locus YKL085W, strain MDH1 (second series), active compounds read low 1.01 | S. cerevisiae deletion strains, locus YKL085W, strain MDH1, active compounds read low 1.01 | S. cerevisiae deletion strains, locus YKL160W, strain elf1, active compounds read low 1.01 | S. cerevisiae deletion strains, locus YKR001C, strain vps1, active compounds read low 1.03 | S. cerevisiae deletion strains, locus YKR026C, strain gcn3, active compounds read low 1.01 | S. cerevisiae deletion strains, locus YKR091W, strain srl3, active compounds read low 1.01 | S. cerevisiae deletion strains, locus YLL001W, strain dnm1, active compounds read low 1 | S. cerevisiae deletion strains, locus YLL026W, active compounds read low 1.01 | S. cerevisiae deletion strains, locus YLL041C, strain sdh2, active compounds read low 1.01 | S. cerevisiae deletion strains, locus YLR027C, strain aat2, active compounds read low 1.03 | S. cerevisiae deletion strains, locus YLR039C, strain RIC1, active compounds read low 1.08 | S. cerevisiae deletion strains, locus YLR058C, strain SHM2, active compounds read low 1.03 | S. cerevisiae deletion strains, locus YLR102C, strain apc9, active compounds read low 0.991 | S. cerevisiae deletion strains, locus YLR113W, strain HOG1, active compounds read low 1.04 | S. cerevisiae deletion strains, locus YLR221C, strain rsa3, active compounds read low 1.02 | S. cerevisiae deletion strains, locus YLR258W, strain gsy2, active compounds read low 1 | S. cerevisiae deletion strains, locus YLR262C, strain YPT6 (second series), active compounds read low 1.02 | S. cerevisiae deletion strains, locus YLR262C, strain YPT6, active compounds read low 1.06 | S. cerevisiae deletion strains, locus YLR268W, strain sec22, active compounds read low 1.02 | S. cerevisiae deletion strains, locus YLR320W, strain mms22, active compounds read low 1.02 | S. cerevisiae deletion strains, locus YLR342W, strain FKS1 (second series), active compounds read low 1.06 | S. cerevisiae deletion strains, locus YLR342W, strain FKS1, active compounds read low 1.01 | S. cerevisiae deletion strains, locus YLR357W, strain rsc2, active compounds read low 1.02 | S. cerevisiae deletion strains, locus YLR370C, strain arc18, active compounds read low 1.01 | S. cerevisiae deletion strains, locus YLR371W, strain rom2, active compounds read low 1 | S. cerevisiae deletion strains, locus YLR384C, strain iki3, active compounds read low 1.01 | S. cerevisiae deletion strains, locus YLR418C, strain cdc73, active compounds read low 0.992 | S. cerevisiae deletion strains, locus YML016C, strain PPZ1, active compounds read low 1.03 | S. cerevisiae deletion strains, locus YML032C, strain rad52, active compounds read low 1 | S. cerevisiae deletion strains, locus YML120C, strain ndi1, active compounds read low 1.01 | S. cerevisiae deletion strains, locus YML124C, strain tub3, active compounds read low 0.991 | S. cerevisiae deletion strains, locus YMR058W, strain fet3, active compounds read low 1.01 | S. cerevisiae deletion strains, locus YMR078C, strain ctf18, active compounds read low 0.98 | S. cerevisiae deletion strains, locus YMR125W, strain sto1, active compounds read low 1.01 | S. cerevisiae deletion strains, locus YMR129W, active compounds read low 1.01 | S. cerevisiae deletion strains, locus YMR205C, strain PFK2, active compounds read low 1.02 | S. cerevisiae deletion strains, locus YMR223W, strain ubp8, active compounds read low 1.01 | S. cerevisiae deletion strains, locus YMR231W, strain pep5, active compounds read low 0.995 | S. cerevisiae deletion strains, locus YMR307W, strain GAS1, active compounds read low 1.04 | S. cerevisiae deletion strains, locus YNL067W, strain RPL9B, active compounds read low 1.01 | S. cerevisiae deletion strains, locus YNL071W, strain lat1, active compounds read low 1.01 | S. cerevisiae deletion strains, locus YNL128W, strain TEP1, active compounds read low 1.03 | S. cerevisiae deletion strains, locus YNL183C, strain NPR1, active compounds read low 0.932 | S. cerevisiae deletion strains, locus YNL209W, strain ssb2, active compounds read low 1.03 | S. cerevisiae deletion strains, locus YNL233W, strain BNI4, active compounds read low 1.02 | S. cerevisiae deletion strains, locus YNL248C, strain rpa49, active compounds read low 1.01 | S. cerevisiae deletion strains, locus YNL250W, strain rad50, active compounds read low 0.992 | S. cerevisiae deletion strains, locus YNL271C, strain bni1, active compounds read low 0.984 | S. cerevisiae deletion strains, locus YNL298W, strain CLA4, active compounds read low 1.01 | S. cerevisiae deletion strains, locus YNL307C, strain MCK1, active compounds read low 0.993 | S. cerevisiae deletion strains, locus YNL322C, strain KRE1 (second series), active compounds read low 1.01 | S. cerevisiae deletion strains, locus YNL322C, strain KRE1, active compounds read low 1.02 | S. cerevisiae deletion strains, locus YNR049C, strain mso1, active compounds read low 1 | S. cerevisiae deletion strains, locus YNR052C, strain pop2, active compounds read low 0.969 | S. cerevisiae deletion strains, locus YOL006C, strain TOP1, active compounds read low 1.2 | S. cerevisiae deletion strains, locus YOL012C, strain htz1 1.12 | S. cerevisiae deletion strains, locus YOL147C, strain pex11, active compounds read low 1 | S. cerevisiae deletion strains, locus YOR001W, strain rrp6, active compounds read low 1.01 | S. cerevisiae deletion strains, locus YOR061W, strain CKA2, active compounds read low 1.04 | S. cerevisiae deletion strains, locus YOR069W, strain VPS5, active compounds read low 1.02 | S. cerevisiae deletion strains, locus YOR070C, strain gyp1, active compounds read low 1.02 | S. cerevisiae deletion strains, locus YOR080W, strain dia2, active compounds read low 1.01 | S. cerevisiae deletion strains, locus YOR083W, strain WHI5, active compounds read low 1.01 | S. cerevisiae deletion strains, locus YOR106W, strain vam3, active compounds read low 1.02 | S. cerevisiae deletion strains, locus YOR136W, strain idh2, active compounds read low 1 | S. cerevisiae deletion strains, locus YOR144C, strain elg1, active compounds read low 0.996 | S. cerevisiae deletion strains, locus YOR184W, strain ser1, active compounds read low 1.04 | S. cerevisiae deletion strains, locus YOR231W, strain MKK1, active compounds read low 0.978 | S. cerevisiae deletion strains, locus YOR265W, strain rbl2, active compounds read low 1 | S. cerevisiae deletion strains, locus YOR270C, strain vph1, active compounds read low 1.05 | S. cerevisiae deletion strains, locus YOR290C, strain snf2, active compounds read low 1.02 | S. cerevisiae deletion strains, locus YOR316C, strain cot1, active compounds read low 0.992 | S. cerevisiae deletion strains, locus YPL051W, strain arl3, active compounds read low 0.999 | S. cerevisiae deletion strains, locus YPL078C, strain atp4, active compounds read low 1.01 | S. cerevisiae deletion strains, locus YPL106C, strain sse1, active compounds read low 1 | S. cerevisiae deletion strains, locus YPL240C, strain hsp82, active compounds read low 1 | S. cerevisiae deletion strains, locus YPL256C, strain CLN2, active compounds read low 0.979 | S. cerevisiae deletion strains, locus YPR119W, strain clb2, active compounds read low 0.986 | S. cerevisiae deletion strains, locus YPR141C, strain kar3, active compounds read low 0.988 | S. cerevisiae deletion strains, locus YPR163C, strain tif3, active compounds read low 0.995 | S. cerevisiae deletion strains, locus YPR167C, strain met16, active compounds read low 0.997 | S. cerevisiae deletion strains, strain wtn01, active compounds read low 1.04 | S. cerevisiae strains, strain wild type, active compounds read low 1.04
